26 compounds from PubChem BioAssay can be followed below.

As a reminder, the inhibition is the change of the read-out against control, counted positive when it falls.

Experiment [1] deals with Receptor-interacting serine/threonine-protein kinase 2 (Homo sapiens) (UniProt O43353). Put plainly: inhibitors of RIPK2 association with NOD2 – fluorescence, CHO cells, BLA complementation, triplicate, confirmation (AID 624370;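 active = mean inhibition across replicates above a set limit taken from the earlier primary screen, cut at about 21% in these data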;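 also: 0% = DMSO-only wells and the high end = clavulanate BLA-blocked wells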). To be noted: CCF4 FRET, at 4.98 µM, active compounds read high.
A short description of experiment [2]: BLA reporter readout interference – cell-based, CHO-K1 CMV-bla, CCF4 FRET, fluorescence, artefact control for NOD2-RIPK2 interaction inhibitor project, confirmation (AID 624371;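 active = mean inhibition above the low-control mean inhibition plus three low-control SD, cut at about 11% in these data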;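 also: 0% = DMSO only wells and 100% = clavulanate high control wells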). To be noted: CCF4 FRET ratio, counterscreen, at 4.98 µM, active compounds read high. (The purpose of a counterscreen is to sort out artefacts and off-target activity.)
The target in experiment [3] is Nuclear receptor coactivator 1 (Homo sapiens) (UniProt Q15788). Put plainly: NCOA1 GAL4-fusion reporter inhibition – cell-based, luminescence, quadruplicate, confirmation (AID 588820;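 active = mean inhibition above 46.68%, the untreated control wells mean plus 3 SD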;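 also: 0% = DMSO wells and 100% = gossypol 36 µM treated wells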). To be noted: HEK293 GAL4-SRC1 luciferase reporter, at 3.6 µM, active compounds read high. For orientation: Reporter assays use an easily measured gene product as a stand-in for the process of interest.

A short description of experiment [4]: repression of VP16-driven luciferase reporter – cell-based, luminescence, high throughput, counter-screen for SRC1 inhibitor project (AID 588824). The following applies: cell-based VP16 transactivation luciferase luminescence; at 3.6 µM; active compounds read high.
Experiment [5] deals with transactivating tegument protein VP16 (Human herpesvirus 1). Put plainly: compounds suppressing VP16-driven luciferase signal – cell-based, luminescence, single concentration, counter-screen for SRC2 inhibitor project (AID 652007; in the data active = inhibition above about 36%). The following applies: cell-based VP16 transactivation luciferase reporter, at 8.9 µM, active compounds read high.
Experiment [6] deals with Nuclear receptor coactivator 2 (Homo sapiens) (UniProt Q15596). As to the kind of experiment: inhibition of GAL4-SRC2 driven luciferase expression – cell-based, luminescence, HEK293, triplicate, confirmation (AID 652008;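 active = mean inhibition above 46.5%, the solvent-only control mean plus 3 SD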;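 also: 0% = DMSO-treated cells and 100% = Gossypol at 36 µM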). The following applies: HEK293 GAL4-SRC2 luciferase reporter, at 8.9 µM, active compounds read high.
A short description of experiment [7]: StAR promoter reporter inhibitors, counter-screen for LRH-1 inverse agonist project, cell-based, luminescence, high throughput (AID 651611; in the data active = inhibition above about 28%). The following applies: StAR promoter luciferase reporter counterscreen, at 3.6 µM, active compounds read high.
Experiment [8] addresses Nuclear receptor subfamily 5 group A member 2 (Homo sapiens) (UniProt O00482). Put plainly: NR5A2 activity suppression in reporter cells – cell-based, luminescence, confirmation (AID 651613; in the data active = inhibition above about 42%;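 also: HEK293T cells co-transfected with LRH-1 and StAR promoter luciferase reporter; 0% = vehicle wells and 100% = parental cells lacking receptor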). To be noted: cell-based LRH-1 luciferase reporter, inverse agonism; at 3.6 µM; active compounds read high.
For experiment [9], the target named is Steroidogenic factor 1 (Homo sapiens) (UniProt Q13285). Put plainly: inverse agonism at SF1 nuclear receptor – cell-based, luminescence, high throughput, counter-screen for LRH-1 inverse agonist project (AID 651614; in the data active = inhibition above about 44%;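 also: cells cotransfected with StAR promoter reporter and SF1 expression vector; 0% = vehicle on cells with receptor and 100% = vehicle on cells lacking receptor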). The following applies: cell-based SF1 luciferase reporter, at 3.6 µM, active compounds read high.
A short description of experiment [10]: compounds suppressing VP16-driven luciferase signal – cell-based, luminescence, high throughput, counter-screen for LRH-1 inverse agonist project (AID 651615; in the data active = inhibition above about 33%). To be noted: Gal4-VP16 luciferase reporter cells, at 3.6 µM, active compounds read high.
Experiment [11] relates to DAF-12 nuclear receptor (Heterodera glycines), GAL4-LBD fusion. As to the kind of experiment: hgDAF-12 GAL4 fusion reporter activation, retest – cell-based, luminescence, HEK293, GAL4-LBD fusion, confirmation (AID 743050;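 active = mean activation over triplicate wells above the hit cutoff derived from the earlier primary screen, cut at about 11% in these data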;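 also: 0% = DMSO low control and 100% = 2 mM sodium butyrate high control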). The following applies: HEK293 GAL4-hgDAF12 luciferase reporter, agonist mode; at 6.8 µM; active compounds read high; percent of butyrate response.
Experiment [12] deals with Oxysterols receptor LXR-beta (Homo sapiens) (UniProt P55055). Put plainly: nonspecific reporter activation via LXR – cell-based, luminescence, HEK293, H. glycines campaign, counter-screen for hgDAF-12 agonist project, confirmation (AID 743051;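 active = mean activation of the triplicate above a set limit carried over from the primary screen, none filed active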). The following applies: HEK293 Gal4-LXR luciferase reporter, 24 h; at 6.8 µM; active compounds read high.

Each structure is given as a SMILES string. A number with no mark means an inactive call. This is one part of the list. The source made the active and inactive calls. Rule as the data show it, unless noted: active = inhibition above about 25%; inactive = the rest.

Nuclear receptor coactivator 2 (Homo sapiens), sequence (Q15596 whole entry, looked up, the tested form may be a part): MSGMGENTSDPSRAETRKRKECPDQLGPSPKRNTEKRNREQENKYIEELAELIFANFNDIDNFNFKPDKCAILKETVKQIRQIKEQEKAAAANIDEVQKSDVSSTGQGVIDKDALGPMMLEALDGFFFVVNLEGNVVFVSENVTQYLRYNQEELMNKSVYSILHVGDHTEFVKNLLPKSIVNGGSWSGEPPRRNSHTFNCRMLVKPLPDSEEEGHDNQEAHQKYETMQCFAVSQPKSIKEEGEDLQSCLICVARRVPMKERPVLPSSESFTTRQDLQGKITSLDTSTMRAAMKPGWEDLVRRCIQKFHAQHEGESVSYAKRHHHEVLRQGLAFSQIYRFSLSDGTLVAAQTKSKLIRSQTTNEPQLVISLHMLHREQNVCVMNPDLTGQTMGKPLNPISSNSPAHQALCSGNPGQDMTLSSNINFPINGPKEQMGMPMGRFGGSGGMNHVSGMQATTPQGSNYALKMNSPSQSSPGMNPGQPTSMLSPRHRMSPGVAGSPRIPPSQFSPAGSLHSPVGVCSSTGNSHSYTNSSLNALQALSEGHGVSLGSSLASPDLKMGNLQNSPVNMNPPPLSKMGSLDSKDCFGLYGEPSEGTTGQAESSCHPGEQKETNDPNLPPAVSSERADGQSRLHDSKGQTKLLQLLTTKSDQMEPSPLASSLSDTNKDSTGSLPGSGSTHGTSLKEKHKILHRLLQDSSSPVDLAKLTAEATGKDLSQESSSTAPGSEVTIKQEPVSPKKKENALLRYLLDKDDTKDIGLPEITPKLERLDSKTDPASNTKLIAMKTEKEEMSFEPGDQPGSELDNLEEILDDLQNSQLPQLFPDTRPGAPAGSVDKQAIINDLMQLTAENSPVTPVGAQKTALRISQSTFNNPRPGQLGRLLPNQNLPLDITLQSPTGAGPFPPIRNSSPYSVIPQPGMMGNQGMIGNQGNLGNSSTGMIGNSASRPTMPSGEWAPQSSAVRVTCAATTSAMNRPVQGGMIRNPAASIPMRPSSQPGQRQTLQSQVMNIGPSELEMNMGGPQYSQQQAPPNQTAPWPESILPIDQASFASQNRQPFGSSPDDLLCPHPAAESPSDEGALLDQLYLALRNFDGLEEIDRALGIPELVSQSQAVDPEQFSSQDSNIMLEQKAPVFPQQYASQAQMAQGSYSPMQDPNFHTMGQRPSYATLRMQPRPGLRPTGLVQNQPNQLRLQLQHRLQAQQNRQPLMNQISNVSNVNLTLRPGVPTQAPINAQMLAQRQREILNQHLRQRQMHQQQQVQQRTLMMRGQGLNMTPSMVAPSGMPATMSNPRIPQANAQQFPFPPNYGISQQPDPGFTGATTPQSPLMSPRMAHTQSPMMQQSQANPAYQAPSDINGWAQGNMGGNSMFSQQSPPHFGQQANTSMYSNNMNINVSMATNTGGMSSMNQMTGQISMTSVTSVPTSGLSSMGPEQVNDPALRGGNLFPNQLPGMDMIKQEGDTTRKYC
Nuclear receptor coactivator 1 (Homo sapiens), sequence (Q15788 whole entry, looked up, the tested form may be a part): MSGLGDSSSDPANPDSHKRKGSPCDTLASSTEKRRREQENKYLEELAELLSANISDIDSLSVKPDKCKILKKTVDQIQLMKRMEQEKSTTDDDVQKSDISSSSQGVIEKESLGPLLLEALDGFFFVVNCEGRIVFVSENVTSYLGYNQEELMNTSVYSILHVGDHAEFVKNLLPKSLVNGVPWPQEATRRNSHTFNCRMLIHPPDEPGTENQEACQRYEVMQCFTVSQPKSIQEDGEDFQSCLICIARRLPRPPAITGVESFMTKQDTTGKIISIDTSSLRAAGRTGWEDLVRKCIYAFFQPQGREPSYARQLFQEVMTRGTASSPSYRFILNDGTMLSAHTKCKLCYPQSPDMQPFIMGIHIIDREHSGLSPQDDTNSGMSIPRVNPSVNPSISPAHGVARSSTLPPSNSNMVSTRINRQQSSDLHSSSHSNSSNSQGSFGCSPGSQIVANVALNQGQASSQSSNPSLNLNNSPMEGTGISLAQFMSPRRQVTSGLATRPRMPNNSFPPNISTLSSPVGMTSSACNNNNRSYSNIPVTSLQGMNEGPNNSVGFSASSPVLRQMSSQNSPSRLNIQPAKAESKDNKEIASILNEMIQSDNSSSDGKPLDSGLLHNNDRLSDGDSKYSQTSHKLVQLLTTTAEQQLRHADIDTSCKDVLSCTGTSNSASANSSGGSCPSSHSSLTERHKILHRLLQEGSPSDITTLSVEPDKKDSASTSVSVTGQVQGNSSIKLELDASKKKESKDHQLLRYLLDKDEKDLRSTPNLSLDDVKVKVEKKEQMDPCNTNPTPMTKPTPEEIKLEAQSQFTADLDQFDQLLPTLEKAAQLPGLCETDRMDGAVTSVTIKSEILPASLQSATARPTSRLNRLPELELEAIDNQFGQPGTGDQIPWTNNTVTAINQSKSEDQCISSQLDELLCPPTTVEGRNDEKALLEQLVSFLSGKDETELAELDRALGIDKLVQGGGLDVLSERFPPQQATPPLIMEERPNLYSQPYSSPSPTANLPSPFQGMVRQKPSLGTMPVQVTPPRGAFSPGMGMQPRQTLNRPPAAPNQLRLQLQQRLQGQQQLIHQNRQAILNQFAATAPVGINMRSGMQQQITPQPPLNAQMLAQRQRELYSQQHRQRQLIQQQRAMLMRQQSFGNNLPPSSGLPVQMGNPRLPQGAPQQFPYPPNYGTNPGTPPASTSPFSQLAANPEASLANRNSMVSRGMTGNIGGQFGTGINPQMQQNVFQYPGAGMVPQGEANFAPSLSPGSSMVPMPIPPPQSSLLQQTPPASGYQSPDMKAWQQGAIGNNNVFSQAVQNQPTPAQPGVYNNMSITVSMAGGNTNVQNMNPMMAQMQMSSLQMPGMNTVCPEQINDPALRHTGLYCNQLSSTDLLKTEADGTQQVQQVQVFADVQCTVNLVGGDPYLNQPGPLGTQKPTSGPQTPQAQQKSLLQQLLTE
Receptor-interacting serine/threonine-protein kinase 2 (Homo sapiens), sequence (O43353 whole entry, looked up): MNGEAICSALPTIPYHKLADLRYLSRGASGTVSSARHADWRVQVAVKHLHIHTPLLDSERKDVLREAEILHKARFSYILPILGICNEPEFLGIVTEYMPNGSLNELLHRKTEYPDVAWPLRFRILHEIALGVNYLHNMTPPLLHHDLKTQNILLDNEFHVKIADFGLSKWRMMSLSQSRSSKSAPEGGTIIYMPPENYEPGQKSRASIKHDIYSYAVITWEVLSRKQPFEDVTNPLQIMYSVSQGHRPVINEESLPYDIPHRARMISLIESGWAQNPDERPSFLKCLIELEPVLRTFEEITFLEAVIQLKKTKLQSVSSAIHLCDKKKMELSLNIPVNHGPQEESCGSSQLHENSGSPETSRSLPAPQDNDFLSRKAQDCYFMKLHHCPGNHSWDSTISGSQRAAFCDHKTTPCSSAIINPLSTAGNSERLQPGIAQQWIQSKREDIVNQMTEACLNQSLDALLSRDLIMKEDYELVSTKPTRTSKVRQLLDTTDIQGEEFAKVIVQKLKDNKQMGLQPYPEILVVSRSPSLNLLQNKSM
Nuclear receptor subfamily 5 group A member 2 (Homo sapiens), sequence (O00482 whole entry, looked up): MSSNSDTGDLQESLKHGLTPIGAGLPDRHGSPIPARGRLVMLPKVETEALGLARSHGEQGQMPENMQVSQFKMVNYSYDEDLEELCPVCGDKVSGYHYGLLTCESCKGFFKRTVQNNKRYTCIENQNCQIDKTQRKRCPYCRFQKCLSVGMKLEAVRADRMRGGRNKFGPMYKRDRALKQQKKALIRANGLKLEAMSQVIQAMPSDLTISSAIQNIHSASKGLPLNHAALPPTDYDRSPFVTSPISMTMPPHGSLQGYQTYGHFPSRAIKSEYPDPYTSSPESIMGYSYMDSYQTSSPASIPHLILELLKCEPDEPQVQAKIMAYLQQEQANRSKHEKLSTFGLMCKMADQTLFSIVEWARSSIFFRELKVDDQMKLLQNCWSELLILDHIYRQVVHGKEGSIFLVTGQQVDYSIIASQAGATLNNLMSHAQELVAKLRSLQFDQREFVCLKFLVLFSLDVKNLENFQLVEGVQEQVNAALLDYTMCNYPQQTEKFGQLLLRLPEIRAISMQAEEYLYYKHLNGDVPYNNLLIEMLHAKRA
Steroidogenic factor 1 (Homo sapiens), sequence (Q13285 whole entry, looked up, the tested form may be a part): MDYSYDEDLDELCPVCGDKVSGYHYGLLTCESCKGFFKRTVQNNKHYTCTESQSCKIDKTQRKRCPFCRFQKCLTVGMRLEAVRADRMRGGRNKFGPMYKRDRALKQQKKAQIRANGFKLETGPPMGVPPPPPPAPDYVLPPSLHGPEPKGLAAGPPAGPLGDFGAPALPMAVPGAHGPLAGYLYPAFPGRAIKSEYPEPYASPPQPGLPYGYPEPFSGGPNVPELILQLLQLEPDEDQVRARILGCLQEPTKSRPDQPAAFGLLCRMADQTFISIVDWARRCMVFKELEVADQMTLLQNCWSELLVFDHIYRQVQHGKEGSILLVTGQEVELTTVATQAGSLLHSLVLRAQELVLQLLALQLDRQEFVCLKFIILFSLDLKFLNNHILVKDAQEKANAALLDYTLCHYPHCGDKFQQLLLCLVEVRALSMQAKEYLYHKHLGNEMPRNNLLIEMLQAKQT
Oxysterols receptor LXR-beta (Homo sapiens), sequence (P55055 whole entry, looked up, the tested form may be a part): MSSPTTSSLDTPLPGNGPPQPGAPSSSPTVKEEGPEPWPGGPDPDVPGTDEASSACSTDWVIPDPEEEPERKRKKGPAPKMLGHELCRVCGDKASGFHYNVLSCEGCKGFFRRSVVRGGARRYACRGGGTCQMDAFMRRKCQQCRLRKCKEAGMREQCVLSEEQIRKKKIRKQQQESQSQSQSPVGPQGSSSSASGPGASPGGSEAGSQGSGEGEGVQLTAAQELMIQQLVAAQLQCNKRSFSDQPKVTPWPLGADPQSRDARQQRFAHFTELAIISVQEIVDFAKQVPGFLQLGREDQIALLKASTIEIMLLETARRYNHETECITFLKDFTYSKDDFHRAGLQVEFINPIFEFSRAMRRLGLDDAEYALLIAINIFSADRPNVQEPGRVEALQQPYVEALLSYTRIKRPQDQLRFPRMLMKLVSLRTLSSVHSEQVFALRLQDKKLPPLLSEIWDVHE

Take `CC(=O)Nc1ccc(C=Cc2ccc([N+](=O)[O-])cc2)cc1`: the figures for the inhibition in experiment [1] and in [2] were 21.3% (active) and 33.9% (active), respectively.
For `CC(C)(C)OC(=O)N1CCC(NC(=O)c2[nH]cnc2C(=O)N[C@@H](Cc2ccccc2)C(=O)OCc2ccccc2)CC1`, in that order: 16.1% and -4.79%.
As for `O=C1CCC2S/C(=C/Nc3ccc(C(F)(F)F)cc3)C(=O)N12` (stereo not drawn), the inhibition is 15.1% in experiment [3], 6.56% in experiment [4], 3.33% in experiment [5] and 66.4% (active) in [6].
In the case of `O=[N+]([O-])/C=C/c1ccc2c(ccn2Cc2ccccc2)c1`, the inhibition in experiment [1] was 83.3% (active); in experiment [2], 7.27%.
Regarding `CCN(CC)CC(C)(C)C(=O)/C=C/c1ccc(/C=C/C(=O)C(C)(C)CN(CC)CC)cc1`, the inhibition was 84.5% (active) in experiment [4]; 84.9% (active) in experiment [7]; 99.6% (active) in experiment [8]; 95.1% (active) in experiment [9]; 88.8% (active) in [10].
As to `COc1cccc2sc(N(CCCN(C)C)C(=O)CCS(=O)(=O)c3ccccc3)nc12`, the results for the inhibition in experiment [1] and in experiment [2] were 40.3% (active) and 8.45%, respectively.
With `O=C(Cc1csc(Nc2nc(=S)[nH]c3ccccc23)n1)NCCCN1CCN(c2cccc(Cl)c2)CC1`, the inhibition is 38% (active) in experiment [1] and 55.8% (active) in experiment [2].
`CCOC(=O)C1=C(C)N(C[C@@H]2CC[C@@H](Cc3ccc(-c4ccccc4)cc3)O2)C(=O)NC1c1ccc([N+](=O)[O-])cc1` (stereo partly drawn): the results for the inhibition in experiment [1] and in [2] were -2.24% and -1.01%, respectively.
On the same counts, the results for `COc1ccc(C2=CC(c3cccc(OC)c3)n3nnnc3N2)cc1` (stereo not drawn) are 3.71% and 10.4% (active).
In the case of `CNc1cncc(-c2ccc(NS(C)(=O)=O)cc2)n1`, the figures for the inhibition in experiment [3] and in experiment [4] were 20.8% and 31% (active), respectively. Moreover, the activation in [11] was 8.61%; in experiment [12], 0.06%.
Take `CC(=O)Nc1ccc(OCC(=O)Nc2ccc(Cl)c(S(=O)(=O)N3CCOCC3)c2)cc1`: the inhibition in experiment [3] was -7.7%; in experiment [4], 27.7% (active); in experiment [5], -7.09%; in experiment [6], 19.6%.
For `Cc1ccc(-c2cc(C(=O)NCCCN3CCOCC3)no2)cc1`, in that order: 8.12%, -4.18%, -12.9% and 53.2% (active).
Consider `O=C1C(=O)N(CC2COc3ccccc3O2)c2ccccc21` (stereo not drawn), for which the inhibition in experiment [1] was -7.75%; in experiment [2] it was -10.2%.
As to `CC(C)(C)c1cc(/C=N/O)cc(C(C)(C)C)c1O`, the inhibition in experiment [3] is 33.6%; in experiment [4] it was 26.5% (active); in experiment [5] it was -7.33%; in experiment [6], 9.3%.
For `O=C1C=C(NCCc2cc(Br)c(O)c(Br)c2)C(=O)c2ncccc21`, the inhibition was -170% in [3], 14.2% in [4], 4.39% in experiment [5] and 25.9% in [6].
In the case of `COc1ccccc1NS(=O)(=O)c1cccc(NC(=O)c2cncc(Br)c2)c1`, the inhibition in experiment [3] is 20%; in [4], 25.1%; in experiment [5] it was 14.8%; in [6] it was 21%.
Regarding `CCOC(=O)c1c(C)cc2c(CO)n[nH]c(=O)c2c1C`, the inhibition in experiment [3] was 11.6%; in [4] it was 23.1%; in experiment [5] it was -8.56%; in experiment [6] it was 34.9%.
Regarding `COCCNC(=O)c1c[nH]c2ccc(S(=O)(=O)N3CCc4ccccc43)cc2c1=O`, the inhibition is 43.8% in experiment [3], 29.5% (active) in experiment [4], 20.1% in [5] and 33.5% in experiment [6].
For `O=S(=O)(Nc1ccc2c(c1)OCCO2)c1cccc2nsnc12`, in that order: 7.42%, -8.28%, -9.03% and 44%.
On to `CN(c1ccc(C(=O)N2CCN(Cc3ccc4c(c3)OCO4)CC2)cc1)S(=O)(=O)c1ccccc1`, for which the inhibition was 14.7% in experiment [3], 23% in [4], 31% in experiment [5] and 37.4% in experiment [6].
Consider `Cc1ccccc1Cn1c(C)nc2ccccc21`, for which the inhibition in [3] was -27.4%; in experiment [4] it was 29.1% (active); in experiment [5], 20%; in experiment [6], 27%.
For the compound `O=C1CC(C(F)(F)C(F)(F)C(F)(F)C(F)(F)F)=Nc2ccccc2N1`, the inhibition in experiment [1] is -1.13%; in experiment [2] it was 0.83%.
Regarding `CC(C)CCNC(=O)c1sc2ccc(S(=O)(=O)N3CCCCC3)cc2c1N`, the inhibition in experiment [3] was 13.5%; in experiment [4], 13.8%; in [5], 7.45%; in experiment [6] it was 27.6%.
On the same counts, the results for `C=C1C(=O)C23C(O)C1CCC2C12COC3(O)C(O)C1C(C)(C)CCC2O` (stereo not drawn) are -16%, -9.14%, 2.43% and 25.9%.
`O[C@H]1C[C@H](c2ccc(Cl)cc2)N(Cc2cccs2)C[C@@H]1n1cc(C2CC2)nn1`: the inhibition in [1] was -0.97%; in experiment [2], 0.34%.
On to `C[C@H]1CN([C@@H](C)CO)C(=O)c2cc(-c3cccc(F)c3)cnc2O[C@@H]1CN(C)S(C)(=O)=O`, for which the inhibition was -4.32% in experiment [1] and -1.39% in [2].
